Compounds without any hit were thinned out: in the full panel of roughly 83,000, 20% have a hit.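 Results are percent growth after 48 hours of single-concentration exposure. 100 means growth as in untreated cells, lower positive values show inhibition; negative values down to -100 show cell death.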 Activity calls are given as the source filed them. How the source made its calls: active means growth percent below 10; inactive means the rest.
How the values were obtained:
Assay in all cases: NCI-60 one-dose screen, 48 h (100 = growth as untreated, 0 = no growth, -100 = all killed)
Settings in all cases: 10 µM
[1] = system: OVCAR-8 ovarian
[2] = system: OVCAR-5 ovarian
[3] = system: OVCAR-4 ovarian
[4] = system: SK-OV-3 ovarian
[5] = system: OVCAR-3 ovarian
[6] = system: HS 578T breast
[7] = system: NCI/ADR-RES ovarian
[8] = system: T-47D breast
[9] = system: BT-549 breast
[10] = system: MDA-MB-435 melanoma
[11] = system: SW-620 colon
[12] = system: MCF7 breast
[13] = system: HCT-116 colon
[14] = system: HCC-2998 colon
[15] = system: KM12 colon
[16] = system: IGROV1 ovarian

Measured: growth

Nc1nc(N)c2c(ccc3nccc32)[nH]1
inactive: [1] 26.2% | [2] 65.2% | [3] 66.1% | [4] 58.8% | [5] 75.5% | [6] 89.5% | [7] 53.1% | [8] 73% | [9] 21% | [10] 34.8% | [11] 29.4% | [12] 54% | [13] 15.1% | [14] 54.4% | [15] 62.4%

Cc1cc(Cl)nc(N(CCCNc2ccnc3cc(Cl)ccc23)Cc2cccs2)n1
active: [1] 7.5% | [16] 6.77% | [8] -2.57% | [10] 3.55% | [13] 3.08% | [14] 0.165%
inactive: [2] 31.8% | [3] 11% | [4] 46.3% | [5] 25.9% | [6] 48.6% | [9] 24.7% | [11] 11.8% | [12] 10.7% | [15] 12.8%

COc1ccc(C2CC(c3ccc(N(C)C)cc3)=NN2c2ccc(S(N)(=O)=O)cc2)cc1 (stereo not given)
inactive: [1] 42.3% | [2] 84.3% | [3] 48.6% | [4] 70.3% | [16] 56.6% | [5] 54.7% | [6] 96.7% | [8] 36.9% | [9] 75% | [10] 36.9% | [11] 58% | [12] 20.5% | [13] 18.7% | [14] 75% | [15] 29.1%

O=C1c2ccc3c4c(ccc(c24)C(=O)N1CCNCc1ccccc1)C(=O)N(CCNCc1ccccc1)C3=O
active: [1] 2.34% | [3] -97.8% | [16] -75.7% | [5] -62.6% | [8] -27.2% | [9] -21.3% | [10] -75.6% | [11] 3.88% | [12] -45.4% | [13] -18% | [14] -92.2% | [15] -43.3%
inactive: [2] 132% | [4] 109% | [6] 102%

COc1ccc(OC)c(/C=C/c2nc(SC)n(-c3ccc(Cl)cc3)n2)c1
inactive: [1] 78.5% | [2] 112% | [3] 70% | [4] 83.8% | [16] 61.8% | [6] 91.2% | [8] 42.8% | [9] 80% | [12] 46.7% | [13] 59.8% | [14] 69.6% | [15] 53.1%
active: [10] 8.73%

c1ccc2c(-c3nc(N4CCOCC4)c4c5c(sc4n3)CCCCCC5)cccc2c1
inactive: [1] 101% | [2] 103% | [3] 106% | [4] 111% | [16] 112% | [6] 104% | [7] 109% | [8] 95% | [9] 97.9% | [10] 111% | [12] 91.8% | [13] 109% | [14] 106% | [15] 109%

O=C1/C(=C/c2ccc(Cl)cc2)SC(=Nc2ccc(Cl)cc2)N1Cc1nc2ccccc2[nH]1
inactive: [1] 66.9% | [2] 107% | [4] 97.6% | [16] 64.8% | [5] 81.6% | [6] 114% | [8] 78.1% | [9] 104% | [10] 76.3% | [11] 74.9% | [12] 59% | [13] 53.8% | [14] 62% | [15] 76.7%

CCn1cc(C(=O)O)c(=O)c2cnc(N3CCCC3)nc21
inactive: [1] 101% | [2] 103% | [3] 105% | [4] 108% | [16] 103% | [5] 119% | [6] 99.9% | [8] 99.1% | [9] 104% | [10] 94.2% | [11] 106% | [12] 103% | [13] 96.9% | [14] 107% | [15] 108%

CCCCC/C=C/C(=O)CCc1ccc(O)c(OC)c1
inactive: [1] 88.6% | [2] 127% | [4] 86.7% | [5] 55.8% | [6] 104% | [8] 73.3% | [9] 66.9% | [10] 19.4% | [11] 68.4% | [13] 13.6% | [14] 21% | [15] 31.1%
active: [12] 1.77%

CS(=O)(=O)Nc1cccc(-c2cc(-c3ccccc3Cl)c(C#N)c(N)n2)c1
active: [5] -29.3% | [6] -1.53% | [10] -45.8% | [14] -3.16%
inactive: [1] 44% | [2] 56.3% | [3] 47.1% | [4] 22% | [16] 51.4% | [8] 36.9% | [9] 37.1% | [11] 24.5% | [12] 22.7% | [13] 21.8%

O=c1[nH]c2ccc(Cl)cc2c2ccccc12
active: [3] -3.77%
inactive: [1] 77.5% | [2] 84.2% | [4] 39.4% | [16] 29.5% | [5] 87% | [6] 75.1% | [8] 10.4% | [9] 100% | [10] 72.1% | [11] 102% | [12] 93.1% | [13] 38.4% | [14] 52.4% | [15] 65.2%

O=c1c2ccccc2nc(SCCN2CCCCC2)n1CCc1ccccc1
inactive: [1] 95.9% | [2] 88.7% | [3] 86.7% | [4] 92.6% | [16] 78.7% | [5] 94.1% | [6] 93.9% | [8] 65.5% | [9] 86.3% | [10] 95.9% | [11] 89.9% | [12] 63.3% | [13] 74% | [14] 97.9% | [15] 94.2%

c1ccc([C@H]2CN3CCSC3=N2)cc1
inactive: [2] 87.2% | [4] 107% | [5] 111% | [6] 85.7% | [7] 103% | [8] 99.6% | [9] 102% | [10] 101% | [11] 98.6% | [12] 94.4% | [13] 110% | [14] 119% | [15] 109%

O=C1NC(=O)N(Cc2ccccc2)CC1Br (stereo not given)
inactive: [1] 61.9% | [2] 85.3% | [3] 77.7% | [4] 87% | [16] 56.9% | [5] 92.9% | [6] 114% | [8] 57% | [9] 94.5% | [10] 62.9% | [11] 51.7% | [12] 56.6% | [13] 28.1% | [14] 95.4%

Source: PubChem BioAssay (NCI)
